Measurements: PubChem BioAssay (Tox21)
Values without a mark were called inactive. Results filed as inconclusive are left out. Entries that show only a call come without a potency. Active and inactive are the calls of the source. Unless noted, the call rests on the fitted dose curve.

Assays:
[1] = Nuclear factor erythroid 2-related factor 2/antioxidant responsive element (Nrf2/ARE) small molecule agonists: qHTS cell viability counter screen in human keratinocytes (AID 1919968; active means well fitted curve in the direction sought with a large enough effect in the repeat runs; an effect the other way counts as inactive or inconclusive; further: nearly all actives have a fitted effect of over 55% in size)
Method in brief: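 Measured as CellTiter-Fluor fluorescence, this readout tracks cytotoxicity in the same wells as the ARE-luciferase screen. HaCaT reporter cells (1,500/well) received compounds after a 5 h pre-incubation and were exposed for 23 h.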

[2] = Nuclear factor erythroid 2-related factor 2/antioxidant responsive element (Nrf2/ARE) small molecule agonists: luciferase reporter gene qHTS assay in human keratinocytes (AID 1919969); further: nearly all actives have a fitted effect of over 35% in size; further: potency means the concentration at half of the fitted maximal effect
[3] = molecular target: Gonadotropin-releasing hormone receptor (Homo sapiens) (UniProt P30968); test: Human gonadotropin-releasing hormone receptor (GnRHR) small molecule agonists, calcium flux assay in GnRHR-HEK293 cells (AID 1920063); further: nearly all actives have a fitted effect of over 35% in size
Chain of Gonadotropin-releasing hormone receptor (Homo sapiens) (P30968 whole entry, looked up): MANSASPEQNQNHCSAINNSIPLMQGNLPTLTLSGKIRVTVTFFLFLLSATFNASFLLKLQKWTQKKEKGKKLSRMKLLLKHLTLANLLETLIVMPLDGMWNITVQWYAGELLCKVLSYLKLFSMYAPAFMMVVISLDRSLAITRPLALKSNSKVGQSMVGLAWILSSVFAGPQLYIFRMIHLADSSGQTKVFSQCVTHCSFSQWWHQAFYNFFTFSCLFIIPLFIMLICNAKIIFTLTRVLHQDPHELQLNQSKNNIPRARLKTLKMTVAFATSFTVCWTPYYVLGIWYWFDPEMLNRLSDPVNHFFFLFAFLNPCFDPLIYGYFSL
Method in brief: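 Fluorescence kinetics (480 nm excitation, 540 nm emission; 3 min, 1 s steps) report calcium mobilisation in human GnRHR-HEK293 cells in agonist mode. Dye incubation: 1 h, 37 C.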

[4] = molecular target: KiSS-1 receptor (Homo sapiens) (UniProt Q969F8); test: Human kisspeptin (KISS1R) small molecule agonists, calcium flux assay in KISS1R-HEK293 cells (AID 1920064; active means well fitted curve in the direction sought with a large enough effect in the repeat runs; an effect the other way counts as inactive or inconclusive)
Chain of KiSS-1 receptor (Homo sapiens) (Q969F8 whole entry, looked up): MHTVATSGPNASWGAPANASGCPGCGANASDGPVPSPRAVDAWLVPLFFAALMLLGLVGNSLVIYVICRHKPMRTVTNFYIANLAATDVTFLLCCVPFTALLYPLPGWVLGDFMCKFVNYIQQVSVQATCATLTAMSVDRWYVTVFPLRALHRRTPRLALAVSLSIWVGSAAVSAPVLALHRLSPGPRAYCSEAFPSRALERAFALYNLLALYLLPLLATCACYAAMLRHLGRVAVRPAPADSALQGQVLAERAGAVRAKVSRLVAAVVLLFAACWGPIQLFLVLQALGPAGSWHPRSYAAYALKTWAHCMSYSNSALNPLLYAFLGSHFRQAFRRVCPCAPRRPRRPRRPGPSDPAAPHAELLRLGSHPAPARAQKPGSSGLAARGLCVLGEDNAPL
Method in brief: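 Measures KISS1R agonism through calcium-sensitive dye fluorescence in stably transfected HEK293 cells, read for 3 min after pin-tool compound delivery; 15-point titrations in triplicate.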

[5] = p53 small molecule agonists, cell-based qHTS assay with human liver microsomes (AID 1963577);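 further: p53 response element beta-lactamase reporter cells with liver microsomes plus NADPH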
Method in brief: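 In this qHTS, p53 response-element beta-lactamase cells receive test compound together with a microsome/NADPH activating system (0.5 mg/mL final each) and are incubated 16 h at 37 C before LiveBLAzer fluorescence detection.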

[6] = p53 small molecule agonists, cell-based qHTS assay with rat liver microsomes (AID 1963578)
Method in brief: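 Agonist mode in p53RE-bla reporter cells, with compounds co-incubated 16 h at 37 C alongside 0.5 mg/mL rat liver microsomes and 0.5 mg/mL NADPH (final), followed by a 2 h LiveBLAzer detection step.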

[7] = p53 small molecule agonists, cell-based qHTS assay with human liver microsomes: qHTS cell viability counter screen (AID 1963579); further: nearly all actives have a fitted effect of over 45% in size
Method in brief: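 Metabolically activated exposure: compounds, human liver microsomes and NADPH (0.5 mg/mL final apiece) were added to p53RE-bla cells seeded 5 h earlier, left 16 h at 37 C, and then assessed for viability by CellTiter-Glo luminescence.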

[8] = p53 small molecule agonists, cell-based qHTS assay with rat liver microsomes: qHTS cell viability counter screen (AID 1963580); further: nearly all actives have a fitted effect of over 45% in size
Method in brief: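 Intracellular ATP, by CellTiter-Glo luminescence, defines viability. HCT-116 p53RE-bla cells, 4,000 per well, were compound-treated in the presence of rat liver microsomes and NADPH for 16 h at 37 C.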

[9] = p53 small molecule agonists, cell-based qHTS assay: qHTS cell viability counter screen (AID 1963581); further: nearly all actives have a fitted effect of over 45% in size
Method in brief: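 In the same plates used for the p53 bla reporter, HCT-116 cells given compounds for 16 h at 37 C received CellTiter-Glo; luminescence was recorded 30 min later at room temperature.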

[10] = p53 small molecule agonists, cell-based qHTS assay (AID 1963582; active means well fitted activation curve with a large enough effect in the signal ratio in the repeat runs, not every such curve was filed as active; the % refers to the signal ratio)
Method in brief: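 Compounds are pin-transferred in DMSO onto p53RE-bla cells and incubated 16 h at 37 C. The B/G FRET beta-lactamase substrate is then applied for 2 h at RT and fluorescence recorded.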

[11] = molecular target: 5-hydroxytryptamine receptor 2A (Homo sapiens) (UniProt P28223); test: 5-hydroxytryptamine receptor 2A (HTR2A) small molecule antagonists, cell-based qHTS assay (AID 1963586); further: nearly all actives have a fitted effect of over 45% in size
Chain of 5-hydroxytryptamine receptor 2A (Homo sapiens) (P28223 whole entry, looked up): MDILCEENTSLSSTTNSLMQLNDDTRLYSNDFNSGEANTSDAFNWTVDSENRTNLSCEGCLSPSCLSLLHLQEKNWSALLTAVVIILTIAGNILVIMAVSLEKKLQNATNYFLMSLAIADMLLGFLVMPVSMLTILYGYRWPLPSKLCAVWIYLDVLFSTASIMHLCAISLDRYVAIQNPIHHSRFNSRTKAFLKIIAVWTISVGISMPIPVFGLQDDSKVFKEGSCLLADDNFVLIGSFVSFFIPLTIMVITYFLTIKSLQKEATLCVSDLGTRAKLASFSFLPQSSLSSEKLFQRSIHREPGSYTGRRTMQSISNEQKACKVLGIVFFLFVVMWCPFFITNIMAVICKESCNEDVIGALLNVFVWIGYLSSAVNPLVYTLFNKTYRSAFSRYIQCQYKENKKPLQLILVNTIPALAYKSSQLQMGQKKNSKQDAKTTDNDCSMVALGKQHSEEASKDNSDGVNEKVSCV
Method in brief: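 Antagonist-mode intracellular calcium assay: DOI (4 nM) added after 5 min compound pre-incubation at room temperature to dye-loaded HTR2A-CHO cells. Fluorescence followed for 3 min, sampled every second.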

[12] = molecular target: 5-hydroxytryptamine receptor 2A (Homo sapiens) (UniProt P28223); test: 5-hydroxytryptamine receptor 2A (HTR2A) small molecule agonists, cell-based qHTS assay (AID 1963587); further: nearly all actives have a fitted effect of over 30% in size
Method in brief: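 Kinetic calcium-flux fluorescence (2 min, 1 sec intervals) after compound addition in agonist mode. HTR2A-CHO cells were cultured 18 h, then dye-loaded 1 h at 37 C.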

[13] = molecular target: Muscarinic acetylcholine receptor M1 (Homo sapiens) (UniProt P11229); test: Cholinergic receptor muscarinic 1 (CHRM1) small molecule antagonists, cell-based qHTS assay (AID 1963588); further: nearly all actives have a fitted effect of over 40% in size
Chain of Muscarinic acetylcholine receptor M1 (Homo sapiens) (P11229 whole entry, looked up): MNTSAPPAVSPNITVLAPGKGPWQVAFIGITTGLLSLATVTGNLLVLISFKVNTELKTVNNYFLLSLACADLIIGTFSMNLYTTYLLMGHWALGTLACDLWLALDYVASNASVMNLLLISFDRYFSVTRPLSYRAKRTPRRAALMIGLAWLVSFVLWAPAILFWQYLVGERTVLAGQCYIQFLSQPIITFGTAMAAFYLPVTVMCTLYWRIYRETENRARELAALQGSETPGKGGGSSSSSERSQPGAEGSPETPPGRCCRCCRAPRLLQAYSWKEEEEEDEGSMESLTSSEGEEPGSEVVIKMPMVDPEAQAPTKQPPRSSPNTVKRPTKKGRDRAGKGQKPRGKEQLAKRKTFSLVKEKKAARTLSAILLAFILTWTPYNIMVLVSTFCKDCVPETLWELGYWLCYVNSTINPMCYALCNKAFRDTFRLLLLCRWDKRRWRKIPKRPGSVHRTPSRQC
Method in brief: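 CHRM1-CHO calcium-flux assay, antagonist mode. Cells were seeded 18 h, dye-loaded 1 h at 37 C and given compound for 5 min at RT, then acetylcholine was added at 50nM. FDSS fluorescence was read 3 min; 15 concentrations, three runs.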

[14] = molecular target: Muscarinic acetylcholine receptor M1 (Homo sapiens) (UniProt P11229); test: Cholinergic receptor muscarinic 1 (CHRM1) small molecule agonists, cell-based qHTS assay (AID 1963589); further: nearly all actives have a fitted effect of over 35% in size
Method in brief: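 Each compound was tested at 15 concentrations across three independent runs on dye-loaded CHO cells stably expressing human CHRM1, reading intracellular calcium fluorescence kinetically at 1 sec intervals.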

[15] = cAMP Responsive Elements (CRE) small molecule agonists, cell-based qHTS assay (AID 1963590)
Method in brief: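 Cell line: CRE-bla HEK 293T; medium DMEM/10% dialyzed FBS/0.1 mM NEAA/1 mM pyruvate/25 mM HEPES; 3 h compound exposure; beta-lactamase FRET readout after 2 h substrate loading at RT.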

[16] = cAMP Responsive Elements (CRE) small molecule antagonists, cell-based qHTS assay (AID 1963591; active means well fitted inhibition curve with a large enough effect in the signal ratio in the repeat runs, not every such curve was filed as active; the % refers to the signal ratio)
Method in brief: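 Inhibition of NKH477-driven (0.25 uM final) CRE-beta-lactamase signal in HEK293T cells, 3 h compound exposure at 37 °C, detected by FRET substrate fluorescence.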

[17] = molecular target: Beta-2 adrenergic receptor (Homo sapiens) (UniProt P07550); test: Adrenergic beta2 receptor (ADRB2) small molecule antagonists, cell-based qHTS assay (AID 1963592); further: series mostly up to about 92 µM; nearly all actives have a fitted effect of over 50% in size
Chain of Beta-2 adrenergic receptor (Homo sapiens) (P07550 whole entry, looked up): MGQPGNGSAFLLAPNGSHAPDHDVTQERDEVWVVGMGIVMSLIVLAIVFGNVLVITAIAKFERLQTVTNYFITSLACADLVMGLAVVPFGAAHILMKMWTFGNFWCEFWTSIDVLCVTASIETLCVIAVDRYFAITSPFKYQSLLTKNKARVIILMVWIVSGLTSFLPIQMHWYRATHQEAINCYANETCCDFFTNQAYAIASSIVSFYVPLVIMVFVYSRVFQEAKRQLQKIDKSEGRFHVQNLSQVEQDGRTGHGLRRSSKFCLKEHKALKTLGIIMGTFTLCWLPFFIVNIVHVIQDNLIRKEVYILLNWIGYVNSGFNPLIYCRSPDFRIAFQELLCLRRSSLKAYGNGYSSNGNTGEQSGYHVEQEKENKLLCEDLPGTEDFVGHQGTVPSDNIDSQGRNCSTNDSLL
Method in brief: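 Cells (CHO, stable ADRB2 overexpression) incubated 18-20hr at 37C; compounds added from DMSO; agonist mix (1nM isoproterenol, 100uM IBMX, 25uM Ro-20-1724) added; 0.5hr RT; d2-cAMP and anti-cAMP-cryptate added; 1hr RT; 665/615 nm read.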

[18] = molecular target: D(2) dopamine receptor (Homo sapiens) (UniProt P14416); test: Dopamine D2 receptor (DRD2) small molecule agonists, cell-based qHTS assay (AID 1963594); further: nearly all actives have a fitted effect of over 35% in size
Chain of D(2) dopamine receptor (Homo sapiens) (P14416 whole entry, looked up): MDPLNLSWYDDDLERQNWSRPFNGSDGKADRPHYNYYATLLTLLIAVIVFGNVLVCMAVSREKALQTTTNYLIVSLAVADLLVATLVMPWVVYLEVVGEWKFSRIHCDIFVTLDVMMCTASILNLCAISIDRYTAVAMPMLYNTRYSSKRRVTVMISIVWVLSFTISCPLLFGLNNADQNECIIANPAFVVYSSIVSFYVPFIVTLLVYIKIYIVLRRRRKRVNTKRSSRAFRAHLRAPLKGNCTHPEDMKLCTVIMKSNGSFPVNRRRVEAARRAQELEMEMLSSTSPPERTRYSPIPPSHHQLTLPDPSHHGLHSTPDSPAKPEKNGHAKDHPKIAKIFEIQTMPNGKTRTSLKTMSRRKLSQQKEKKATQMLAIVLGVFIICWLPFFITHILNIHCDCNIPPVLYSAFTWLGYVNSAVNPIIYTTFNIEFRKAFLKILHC
Method in brief: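 cAMP accumulation in DRD2-HEK293 cells measured by HTRF after 1 h detection; compounds added 10 min before NKH477 (200nM […]) forskolin-analogue stimulation, 30 min at room temperature, with Ro20-1724 present at 0.1 mM final.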

[19] = molecular target: D(2) dopamine receptor (Homo sapiens) (UniProt P14416); test: Dopamine D2 receptor (DRD2) small molecule antagonists, cell-based qHTS assay (AID 1963595; active means well fitted inhibition curve with a large enough effect in the signal ratio in the repeat runs, with a control signal flat; the % refers to the signal ratio)
Method in brief: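 HTRF cAMP read-out at 665 and 620 nm emission (340 nm excitation). Antagonist mode: compounds were tested against 12 nM quinpirole in DRD2-HEK293 cells, with 200 nM NKH477 raising cAMP and 0.1 mM Ro20-1724 blocking its breakdown.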

[20] = molecular target: Beta-2 adrenergic receptor (Homo sapiens) (UniProt P07550); test: Adrenergic beta2 receptor (ADRB2) small molecule agonists, cell-based qHTS assay (AID 1963593);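 further: CHO cells stably overexpressing human ADRB2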
Method in brief: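 CHO cells stably over-expressing ADRB2 were plated overnight at 37C, then dosed with compounds plus a stimulation mix containing 100uM IBMX and 25uM Ro-20-1724 for 0.5hr at room temperature. cAMP was measured by HTRF competition, 1hr.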

## CC[C@H](C)[C@H](N)C(=O)O
[1]
  Potency: inactive
[2]
  Potency: inactive
[3]
  Potency: inactive
[4]
  Potency: inactive
[5]
  Potency: inactive
[6]
  Potency: inactive
[7]
  Potency: inactive
[8]
  Potency: inactive
[9]
  Potency: inactive
[10]
  Potency: inactive
[11]
  Potency: inactive
[12]
  Potency: inactive
[13]
  Potency: inactive
[14]
  Potency: inactive
[15]
  Potency: inactive
[16]
  Potency: inactive
[17]
  Potency: inactive
[18]
  Potency: inactive
[19]
  Potency: inactive

## CSc1ccc(C(=O)c2[nH]c(=O)[nH]c2C)cc1
[1]
  Potency: inactive
[2]
  Potency: inactive
[3]
  Potency: inactive
[4]
  Potency: inactive
[5]
  Potency: inactive
[6]
  Potency: inactive
[7]
  Potency: inactive
[8]
  Potency: inactive
[10]
  Potency: inactive
[11]
  Potency: inactive
[12]
  Potency: inactive
[13]
  Potency: inactive
[14]
  Potency: inactive
[15]
  Potency: inactive
[16]
  Potency: inactive
[17]
  Potency: inactive
[20]
  Potency: inactive
[18]
  Potency: inactive
[19]
  Potency: inactive

## O=C(NCN1CCOCC1)c1cnccn1
[1]
  Potency: inactive
[2]
  Potency: inactive
[3]
  Potency: inactive
[4]
  Potency: inactive
[5]
  Potency: inactive
[6]
  Potency: inactive
[7]
  Potency: inactive
[8]
  Potency: inactive
[9]
  Potency: inactive
[11]
  Potency: inactive
[12]
  Potency: inactive
[13]
  Potency: inactive
[14]
  Potency: inactive
[15]
  Potency: inactive
[16]
  Potency: inactive
[17]
  Potency: inactive
[20]
  Potency: inactive
[18]
  Potency: inactive
[19]
  Potency: inactive

## c1ccc2cnncc2c1
[1]
  Potency: inactive
[2]
  Potency: inactive
[3]
  Potency: inactive
[4]
  Potency: inactive
[5]
  Potency: inactive
[6]
  Potency: inactive
[7]
  Potency: inactive
[8]
  Potency: inactive
[9]
  Potency: inactive
[10]
  Potency: inactive
[11]
  Potency: inactive
[12]
  Potency: inactive
[13]
  Potency: inactive
[14]
  Potency: inactive
[15]
  Potency: inactive
[16]
  Potency: inactive
[17]
  Potency: inactive
[18]
  Potency: inactive
[19]
  Potency: inactive

## CC1COc2ccccc2N1 (centres undefined)
[1]
  Potency: inactive
[2]
  Potency: 54.5 µM (active)
[3]
  Potency: inactive
[4]
  Potency: inactive
[5]
  Potency: inactive
[6]
  Potency: inactive
[7]
  Potency: inactive
[8]
  Potency: inactive
[9]
  Potency: inactive
[10]
  Potency: inactive
[11]
  Potency: inactive
[12]
  Potency: inactive
[13]
  Potency: inactive
[14]
  Potency: inactive
[15]
  Potency: inactive
[16]
  Potency: inactive
[17]
  Potency: inactive
[20]
  Potency: inactive
[18]
  Potency: inactive
[19]
  Potency: inactive

## CC1CCC(C(C)(C)S)C(=O)C1 (centres undefined)
[1]
  Potency: inactive
[2]
  Potency: inactive
[3]
  Potency: inactive
[4]
  Potency: inactive
[5]
  Potency: inactive
[6]
  Potency: inactive
[8]
  Potency: inactive
[9]
  Potency: inactive
[10]
  Potency: inactive
[12]
  Potency: inactive
[13]
  Potency: inactive
[14]
  Potency: inactive
[15]
  Potency: inactive
[16]
  Potency: inactive
[17]
  Potency: inactive
[18]
  Potency: inactive
[19]
  Potency: inactive

## CO[C@H]1C=CO[C@@]2(C)Oc3c(C)c(O)c4c(O)c(c(/C=N/N5CCN(C)CC5)c(O)c4c3C2=O)NC(=O)/C(C)=C\C=C[C@H](C)[C@H](O)[C@@H](C)[C@@H](O)[C@@H](C)[C@H](OC(C)=O)[C@@H]1C
[1]
  Potency: inactive
[2]
  Potency: inactive
[3]
  Potency: inactive
[4]
  Potency: inactive
[6]
  Potency: inactive
[8]
  Potency: inactive
[9]
  Potency: inactive

## COc1cc(OC)nc(O[C@H](C(=O)O)C(OC)(c2ccccc2)c2ccccc2)n1
[1]
  Potency: inactive
[2]
  Potency: inactive
[3]
  Potency: inactive
[5]
  Potency: inactive
[6]
  Potency: inactive
[7]
  Potency: inactive
[8]
  Potency: inactive
[9]
  Potency: inactive
[10]
  Potency: inactive
[11]
  Potency: inactive
[12]
  Potency: inactive
[13]
  Potency: inactive
[14]
  Potency: inactive
[15]
  Potency: inactive
[16]
  Potency: inactive
[17]
  Potency: inactive
[20]
  Potency: inactive
[18]
  Potency: inactive
[19]
  Potency: inactive
